Reference: the supplement of paper PMC6555819

These sequences were tested on VDR:RXRa (NR concentration 270 nM, RXRa partner concentration 90 nM) (assay: PBM binding z-score (relative to random genomic background probes); higher = stronger binding; sequences stand for … in GC…GCGATTGACAGCGTAGAATGAAGG).
Description: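 Protein-binding microarray (Agilent 4x180K custom design, double-stranded 60-nt probes: 5' GC cap, 34-nt variable region, 24-nt constant primer region; full probe sequence given). Purified or IVT nuclear receptor:RXRα heterodimers (3:1 NR:RXRα, mostly 270:90 nM) or homodimers were incubated for 1 h in PBS with 2% milk and no ligand, then detected with Alexa488 antibodies. Fluorescence from o1-orientation probes (~5 replicates averaged) was converted to z-scores against 500 random hg19 background probes. Variable regions are seed direct-repeat (DR0–DR5) sites, all their single-nucleotide variants and half-site ablations.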
Sequence TAGCCTAGGTCATGTGGGCCAGTATAGTGTCGGC has a PBM binding z-score of 2.62.
For ATCGAAAGGTCGAGATGAGTATAGAGAAAGGGAA, the PBM binding z-score was 2.4.
With ATATGTAGGGTAAGGGTCATTCAGGTTGGTTCGC the PBM binding z-score was 5.59.
For CCTTACGGGTCACTCACAGGTTATAGCATTTGGA, the PBM binding z-score was 3.6.
With ATCTCTAGGTAACCAAGTTCACTGAATGCCGAAC the PBM binding z-score was 5.34.
Sequence TAGCCTAGGTCAGATCGGGCCAGCATACGCTATA has a PBM binding z-score of 0.584.
Sequence TCAGACAGGGGAAGGTAACTCAGGTACGCAGTCG has a PBM binding z-score of 0.795.
In the case of ATCTCTAGGTAAAGATAGCTCAGTGAATGCAAAT, the PBM binding z-score is reported as -0.433.
CGTTACGGGTCAAGGTTATAGCACGGGTGGTACG gave a PBM binding z-score of 3.62.
With AGAAGGAGGGCAATGAGTTGATAGCACGGGTGGC the PBM binding z-score was 4.93.
Sequence CCTAGCAGGCCAATCTTGGTCACTCAAGGCTTGA has a PBM binding z-score of -0.601.
With ATCTCTAGTTAACCAAGTTCAGTGAATGCCGAAC the PBM binding z-score was 2.46.
Sequence CCGGCTGGGGCAGAAAGGTTACCATACCATCCGG has a PBM binding z-score of 0.63.
In the case of CCTTACGGGTCACGAGGGTATAGCACGACGAGCG, the PBM binding z-score is reported as 5.04.
Sequence GCTTACGGGTCAAAGGTTTTAGCATGAATAGAAT has a PBM binding z-score of 4.08.
Work on AGAATGAGGTTATACGCAGATCAGGGAAGAAAGT yielded a PBM binding z-score of 1.35.
Work on TCTTGTAGGTCAACAGGAGGTTAAGAAAGATCGA yielded a PBM binding z-score of 3.79.
With CAAACTAGGTCAAGGTTAAAGTCGGTTTGTGCCA the PBM binding z-score was 3.2.
In the case of TCTTGTGGATCAACAGGAGGTTAAGAAAGATCGA, the PBM binding z-score is reported as 0.329.
CAAACTCGGTCACCGGAAGGTCAAAGTCCGCATG gave a PBM binding z-score of 4.77.
For AGAATGAGGTTATACGTAGATCAGGGCAGAAAGT, the PBM binding z-score was 1.67.
TCAGACAGGTGAAGGTAAATCAGGTACGCAGTCG showed a PBM binding z-score of 1.2.
In the case of GCTGCTAGGTCAGGTTGGTGAGCTAACGGGTACG, the PBM binding z-score is reported as 0.141.
CGTCCAAGGTCAGAGAGGTCAGCGAATGCCGAGT was tested, and the PBM binding z-score was 7.48.
With ATCTCTAGGTAACCAAGTTTAGTGAATGCCGAAC the PBM binding z-score was 1.55.
CGTCAAAGTTCAACTAAGGTAACGTAAAGCACGC was tested, and the PBM binding z-score was 4.74.
In the case of TTACCAAGGTGAAGTTCGTTGATCCCTCTGTAGA, the PBM binding z-score is reported as 1.49.
AATACAGCGTCACTAGGCCAGAGTAGGTACGAAT gave a PBM binding z-score of -0.29.
In the case of ATATGTAGGTTAGTTGGGGTCATTCAGACTAGGC, the PBM binding z-score is reported as 6.27.
Sequence ACCGAAAGGTCGACGAGGTGAGTATACACCGTTT has a PBM binding z-score of 5.14.
With TCTCAGAGGACACGAAGGTCAGAGCTTTCCAGAG the PBM binding z-score was 2.75.
With ACTCGGCGGACAAAGGTCAGAGCTACGCCAGTGA the PBM binding z-score was 2.44.
With GGAACGAGGGGATTCGAGTTGATAGCATGGCGAT the PBM binding z-score was 0.173.
ATACCAAGGTGATCGTGCGGTCGTTGATACTAAC showed a PBM binding z-score of 0.18.
For ATTATTAGTTGACTTAGGGCAACCGATACGACGC, the PBM binding z-score was 0.926.
CGTCCAAGGTCAAGGTCAGTAAAAGAGACTCGAA showed a PBM binding z-score of 4.65.
With CGAACTAGGCCATCCAGGACAGTGAATACATTGA the PBM binding z-score was 0.0871.
For GATACAGGGACAAGGCCAGAGTACGCGTATTGAT, the PBM binding z-score was -0.523.
Work on CCTTACGGGTCACTGCAGGTTATAGCATCGGAGT yielded a PBM binding z-score of 4.19.
CCAGACAGGTGCAAGGTAACTCAGTCTGGTACGC was tested, and the PBM binding z-score was -0.136.
